From PubChem BioAssay (Tox21)
Records with an inconclusive call do not appear. Active and inactive are the calls of the source. Unless noted, calls follow the shape of the full dose curve.

What was measured:
[1] = qHTS assay to identify small molecule agonists of the vitamin D receptor (VDR) signaling pathway - cell viability counter screen (AID 743224; active = well fitted curve in the direction sought with a large enough effect in the repeat runs; an effect the other way counts as inactive or inconclusive; also: series mostly up to about 63 µM; % is scaled to controls: 0 for no effect and ±100 for the full control effect; nearly all actives have a fitted effect of over 50% in size)
Summary of the method: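 Plated VDR-bla cells (4 h, 37C) received compound, incubated 16 h, then LiveBLAzer substrate 2 h RT; CellTiter-Glo added afterwards, luminescence read at 30 min.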

[2] = qHTS assay to identify small molecule agonists of the NFkB signaling pathway (AID 1159509; active = well fitted curve in the direction sought with a large enough effect in the signal ratio in the repeat runs, not every such curve was filed as active; the % refers to the signal ratio; also: series mostly up to about 61 µM; % is scaled to controls: 0 for no effect and ±100 for the full control effect)
Summary of the method: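 After overnight attachment, reporter cells received test compounds, DMSO or positive controls and were incubated 5 hr at 37 C. FRET substrate was then added for 1.5 hr at room temperature before dual-emission fluorescence reading.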

[3] = qHTS assay to identify small molecule agonists of the NFkB signaling pathway - cell viability counter screen (AID 1159515); also: series mostly up to about 61 µM; % is scaled to controls: 0 for no effect and ±100 for the full control effect; nearly all actives have a fitted effect of over 55% in size
Summary of the method: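 Using the same wells as the NFkB reporter read, ME-180 NFkB-bla cells given compounds for 5 hr were assessed for viability via CellTiter-Glo, with luminescence taken after a 30 min room-temperature incubation.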

[4] = qHTS assay to identify small molecule agonists of the endoplasmic reticulum stress response signaling pathway (AID 1159516; active = well fitted activation curve with a large enough effect in the signal ratio in the repeat runs, not every such curve was filed as active; the % refers to the signal ratio; also: % is scaled to controls: 0 for no effect and ±100 for the full control effect)
Summary of the method: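 An ESRE-bla HeLa cell assay: compounds were pin-transferred from DMSO onto overnight-plated cells and left 5 hr at 37 C. Substrate was then loaded for 2 hr at room temperature before reading fluorescence at 460 nm and 530 nm.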

[5] = qHTS assay to identify small molecule agonists of the endoplasmic reticulum stress response signaling pathway - cell viability counter screen (AID 1159517);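 also: HeLa cells carrying an ER stress response element beta-lactamase reporter; series mostly up to about 61 µM; % is scaled to controls: 0 for no effect and ±100 for the full control effect; nearly all actives have a fitted effect of over 50% in size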
Summary of the method: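 Cells, HeLa ESRE-bla; density, 1,500/well; dosing, 5 hr at 37 C, 5% CO2; readout, CellTiter-Glo luminescence after 30 min RT.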

[6] = qHTS assay to identify small molecule antagonists of the retinoid-related orphan receptor gamma (ROR-gamma) signaling pathway - cell viability counter screen (AID 1159520; active = well fitted curve in the direction sought with a large enough effect in the repeat runs; an effect the other way counts as inactive or inconclusive; also: % is scaled to controls: 0 for no effect and ±100 for the full control effect; nearly all actives have a fitted effect of over 50% in size)
Summary of the method: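 Cytotoxicity was read from cellular ATP (CellTiter-Glo luminescence) after 16 hr at 37 C with 1 uM doxycycline induction. The inducer was added 2 hr after compound transfer to Tet-on ROR gamma CHO cells.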

[7] = qHTS assay to identify small molecule agonists of the AP-1 signaling pathway - cell viability counter screen (AID 1159525); also: nearly all actives have a fitted effect of over 55% in size
Summary of the method: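 Luminescent ATP readout (Cell Titer Glo, 30 min RT), normalised to DMSO and tetra n-octyl ammonium bromide controls. Cells were ME-180 AP-1-bla in 0.5% dialyzed FBS Opti-MEM, with a 5 h, 37 °C compound exposure.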

[8] = qHTS assay to identify small molecule agonists of the AP-1 signaling pathway (AID 1159526); also: % is scaled to controls: 0 for no effect and ±100 for the full control effect
[9] = target: Retinoic acid receptor RXR-alpha (Homo sapiens) (UniProt P19793); test: qHTS assay to identify small molecule agonists of the RXR signaling pathway (AID 1159527); also: % is scaled to controls: 0 for no effect and ±100 for the full control effect; nearly all actives have a fitted effect of over 35% in size
Chain of Retinoic acid receptor RXR-alpha (Homo sapiens) (P19793 whole entry, looked up): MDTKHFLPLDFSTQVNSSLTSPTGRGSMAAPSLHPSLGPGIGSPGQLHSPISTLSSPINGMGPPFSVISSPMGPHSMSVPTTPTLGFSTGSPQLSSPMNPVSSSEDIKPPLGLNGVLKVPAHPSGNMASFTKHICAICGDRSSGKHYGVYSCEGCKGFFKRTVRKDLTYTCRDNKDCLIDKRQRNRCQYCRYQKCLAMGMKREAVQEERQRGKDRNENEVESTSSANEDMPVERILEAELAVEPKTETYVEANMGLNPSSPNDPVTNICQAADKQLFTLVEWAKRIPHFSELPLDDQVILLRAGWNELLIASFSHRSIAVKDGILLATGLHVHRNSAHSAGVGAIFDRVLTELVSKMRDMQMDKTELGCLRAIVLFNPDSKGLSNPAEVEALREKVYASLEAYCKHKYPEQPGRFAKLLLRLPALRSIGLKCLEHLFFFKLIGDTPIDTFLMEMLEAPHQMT
Summary of the method: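 Cells plated at 2,000/well, rested 5 hr at 37 C, pin-dosed with DMSO compound solutions, incubated 16 hr, then loaded with B/G FRET substrate for 2 hr at RT before dual-emission fluorescence reading.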

[10] = qHTS assay to identify small molecule antagonists of the retinoid acid receptor (RAR) signaling pathway - cell viability counter screen (AID 1159551; active = well fitted curve in the direction sought with a large enough effect in the repeat runs; an effect the other way counts as inactive or inconclusive; also: % is scaled to controls: 0 for no effect and ±100 for the full control effect; nearly all actives have a fitted effect of over 35% in size)
Summary of the method: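 Retinol-stimulated (1 uM final) C3RL4 cells, compound 6 h, 37 C; readout CellTiter-Glo luminescence (ATP) after 30 min RT incubation.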

[11] = qHTS assay to identify small molecule agonists of the retinoic acid receptor (RAR) signaling pathway (AID 1159553; active = well fitted curve in the direction sought with a large enough effect in the repeat runs; an effect the other way counts as inactive or inconclusive; also: % is scaled to controls: 0 for no effect and ±100 for the full control effect)
Summary of the method: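 Reporter readout comes from luciferase under RARE control in C3RL4 cells; compound exposure lasts 6 hr at 37 C in 5% CO2, and luminescence is recorded following a 30 min room-temperature incubation with reagent.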

[12] = qHTS assay to identify small molecule antagonists of the vitamin D receptor (VDR) signaling pathway - cell viability counter screen (AID 743225; active = well fitted curve in the direction sought with a large enough effect in the repeat runs; an effect the other way counts as inactive or inconclusive; also: % is scaled to controls: 0 for no effect and ±100 for the full control effect; nearly all actives have a fitted effect of over 50% in size)
Summary of the method: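 HEK293T VDR-bla; cpd + 1a,25-(OH)2D3 3 nM final, 16 h 37C/5% CO2; B/G FRET substrate 2 h RT; then CellTiter-Glo 30 min RT, luminescence.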

[13] = qHTS assay to identify small molecule agonists of the RXR signaling pathway - cell viability counter screen (AID 1159529; active = well fitted curve in the direction sought with a large enough effect in the repeat runs; an effect the other way counts as inactive or inconclusive)
Summary of the method: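 Steps: seed RXR-alpha-UAS-bla HEK 293T cells in assay medium containing 2% charcoal-stripped FBS; incubate 5 hr; add compounds in DMSO; incubate 16 hr at 37 C; after the bla read, add CellTiter-Glo and read luminescence at 30 min.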

[14] = qHTS assay to identify small molecule antagonists of the retinoic acid receptor (RAR) signaling pathway (AID 1159552; active = well fitted curve in the direction sought with a large enough effect in the repeat runs; an effect the other way counts as inactive or inconclusive)
Summary of the method: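 Retinol at 1 uM final stimulated RARE-luciferase expression in C3RL4 cells exposed to test compounds for 6 hr at 37 C. Reduced luminescence, read 30 min after detection reagent, indicated pathway antagonism.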

[15] = qHTS assay to identify small molecule antagonists of the estrogen related receptor (ERR) signaling pathway - cell viability counter screen (AID 1224818; active = well fitted curve in the direction sought with a large enough effect in the repeat runs; an effect the other way counts as inactive or inconclusive)
Summary of the method: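 After a 6 h pre-incubation, ERR cells were dosed by pin tool with compounds, positive/negative controls or DMSO alone. Following 17.5 h at 37 C and 30 min with CellTiter-Fluor, fluorescence was recorded.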

[16] = qHTS assay to identify small molecule antagonists of the estrogen related receptor signaling pathway with the pleiotropic PPARgamma coactivator (PGC) cell viability counter screen (AID 1224822; active = well fitted curve in the direction sought with a large enough effect in the repeat runs; an effect the other way counts as inactive or inconclusive)
Summary of the method: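 PGC/ERR cells were plated at 2,000 per well and allowed 6 h to settle before compound addition. Following 17.5 h at 37 C, CellTiter-Fluor reagent was added and fluorescence was read 30 min later.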

Nc1nc(Cl)nc2c1ncn2[C@@H]1O[C@H](CO)[C@@H](O)[C@@H]1F
inactive: Potency [1] | outcome [2] | outcome [3] | outcome [4] | outcome [5] | Potency [6] | outcome [7] | outcome [8] | Potency [9] | Potency [10] | Potency [11]

O=S(=O)(c1ccccc1)c1ccc(Cl)cc1
inactive: Potency [1] | outcome [2] | outcome [3] | outcome [4] | outcome [5] | Potency [6] | outcome [7] | outcome [8] | Potency [9] | Potency [10]

OC(CCCN1CCCCC1)(c1ccccc1)c1ccccc1
inactive: Potency [1] | Potency [12] | outcome [2] | outcome [3] | outcome [4] | outcome [5] | Potency [6] | outcome [7] | outcome [8] | Potency [9] | Potency [10]

CC(=O)OCC(=O)[C@@]12OC(C)(C)O[C@@H]1C[C@H]1[C@@H]3C[C@H](F)C4=CC(=O)C=C[C@]4(C)[C@@]3(F)[C@@H](O)C[C@@]12C
inactive: Potency [1] | Potency [12] | outcome [2] | outcome [3] | outcome [4] | outcome [5] | Potency [6] | outcome [7] | outcome [8] | Potency [9] | Potency [13] | Potency [10]

CCOC(=O)N1CCC(n2c(=O)[nH]c3cc(Cl)ccc32)CC1
inactive: Potency [1] | Potency [12] | outcome [2] | outcome [3] | outcome [4] | outcome [5] | Potency [6] | outcome [7] | outcome [8] | Potency [9] | Potency [14] | Potency [11]

CC(C)CCCCCOC(=O)CCCCC(=O)OCCCCCC(C)C
inactive: Potency [1] | outcome [2] | outcome [3] | outcome [4] | outcome [5] | Potency [6] | outcome [7] | outcome [8] | Potency [13] | Potency [10] | Potency [14] | Potency [11]

O=C(O)c1cccc(O)c1
inactive: Potency [1] | Potency [12] | outcome [2] | outcome [3] | outcome [4] | outcome [5] | Potency [6] | outcome [7] | outcome [8] | Potency [13] | Potency [10] | Potency [14] | Potency [11]

CC(C)C(OC(=O)c1ccccc1)C(C)(C)COC(=O)c1ccccc1 (stereo unspecified)
inactive: Potency [12] | outcome [2] | outcome [3] | outcome [4] | outcome [5] | Potency [6] | outcome [7] | outcome [8] | Potency [9] | Potency [10] | Potency [14]

CC(=O)Oc1ccc(C(=C2CCCCC2)c2ccc(OC(C)=O)cc2)cc1
inactive: outcome [2] | outcome [3] | outcome [4] | outcome [5] | Potency [6] | outcome [7] | outcome [8] | Potency [13] | Potency [10] | Potency [14]

Nc1ccc(S(=O)(=O)O)c(N)c1
inactive: Potency [1] | outcome [2] | outcome [3] | outcome [4] | outcome [5] | Potency [6] | outcome [7] | outcome [8] | Potency [9] | Potency [13] | Potency [10]

CCC1(C)CC(=O)NC1=O (stereo unspecified)
inactive: Potency [1] | Potency [12] | outcome [2] | outcome [3] | outcome [4] | outcome [5] | Potency [6] | outcome [7] | outcome [8] | Potency [9] | Potency [10] | outcome [15] | outcome [16]

CC1(C)C2=CCCC(C)(C)[C@]23CC[C@H]1C3
inactive: Potency [1] | outcome [2] | outcome [3] | outcome [4] | outcome [5] | Potency [6] | outcome [7] | outcome [8] | Potency [9] | Potency [10] | Potency [14] | Potency [11]

CC(=O)Nc1ccccc1C
inactive: outcome [2] | outcome [3] | outcome [4] | outcome [5] | Potency [6] | outcome [7] | outcome [8] | Potency [13]

Oc1cc(O)c(Cl)cc1Cl
inactive: Potency [1] | outcome [2] | outcome [3] | outcome [4] | outcome [5] | Potency [6] | outcome [7] | outcome [8] | Potency [9] | Potency [13] | Potency [10]

CCCCCCOC(=O)CCCCCCCC(=O)OCCCCCC
inactive: Potency [1] | outcome [2] | outcome [3] | outcome [4] | outcome [5] | Potency [6] | outcome [7] | outcome [8] | Potency [9] | Potency [13] | Potency [10]

CN1CCN(c2c(F)cc3c(=O)c(C(=O)O)cn4c3c2OCN4C)CC1
inactive: Potency [1] | Potency [12] | outcome [2] | outcome [3] | outcome [4] | outcome [5] | activity, negative = cytotoxicity [6] 0.283% [at 19 µM] | viability change, negative = cytotoxic [7] 12.5% [at 15.8 µM] | activation [8] 4.3% [at 15.8 µM] | activation [9] 9.65% [at 15.8 µM] | activity change, negative = cytotoxicity [13] 2.53% [at 15.8 µM]

C[C@@H]1C[C@H]2[C@@H]3CCC4=CC(=O)C=C[C@]4(C)[C@@]3(F)[C@@H](O)C[C@]2(C)[C@H]1C(=O)CO
inactive: Potency [1] | Potency [12] | outcome [2] | outcome [3] | outcome [4] | outcome [5] | Potency [6] | outcome [7] | outcome [8] | Potency [9] | Potency [10] | Potency [14] | Potency [11]

O=S1OCCO1
inactive: Potency [1] | Potency [12] | outcome [2] | outcome [3] | outcome [4] | outcome [5] | Potency [6] | outcome [7] | outcome [8] | Potency [9] | Potency [13] | Potency [10]

O=C(O)C(Cc1cc(I)c(O)c(I)c1)c1ccccc1 (stereo unspecified)
inactive: Potency [1] | outcome [2] | outcome [3] | outcome [4] | outcome [5] | Potency [6] | outcome [7] | outcome [8] | Potency [9] | Potency [13] | Potency [10] | Potency [14] | Potency [11]

CCOCCn1c(C2CCN(CCc3ccc(C(C)(C)C(=O)O)cc3)CC2)nc2ccccc21
inactive: Potency [1] | Potency [12] | outcome [2] | outcome [3] | outcome [4] | outcome [5] | Potency [6] | outcome [7] | outcome [8] | Potency [9] | Potency [13] | Potency [10]

COc1ccc(C(=O)c2cccc(O)c2)c(OC)c1
inactive: Potency [1] | outcome [2] | outcome [3] | outcome [4] | outcome [5] | Potency [6] | outcome [7] | outcome [8] | Potency [13] | Potency [10] | Potency [14] | Potency [11]
